Consider 27 compounds from ChEMBL document CHEMBL3433997, “St. Jude Leishmania screening dataset” (2016).

Holding throughout (assay type): functional
Experiment [1] has as its target Solute carrier family 2, facilitated glucose transporter member 1 (Homo sapiens) (UniProt P11166). The experiment can be described thus: ST_JUDE_LEISH: Cytotoxicity at 2uM final concentration against transgenic Leishmania Mexicana promastigotes LmGLUT1 that are glucose transport deficient and complemented with the human glucose transporter GLUT1. Activity is measured by DNA content using SYBR green in vitro.

For experiment [2], the target named is Hexose transporter 1 (Plasmodium falciparum) (UniProt O97467). The experiment can be described thus: ST_JUDE_LEISH: Cytotoxicity at 2uM final concentration against transgenic Leishmania Mexicana promastigotes LmPfHT that are glucose transport deficient and complemented with the Plasmodium falciparum hexose transporter. Activity is measured by DNA content using SYBR green in vitro.

Experiment [3] has as its target Glucose transporter (Leishmania mexicana) (UniProt O61059). The experiment can be described thus: ST_JUDE_LEISH: Cytotoxicity at 2uM final concentration against transgenic Leishmania Mexicana promastigotes LmGT2 that are glucose transport deficient and complemented with the L. Mexicana glucose transporter 2. Activity is measured by DNA content using SYBR green in vitro.

Chain of Solute carrier family 2, facilitated glucose transporter member 1 (Homo sapiens) (P11166 whole entry): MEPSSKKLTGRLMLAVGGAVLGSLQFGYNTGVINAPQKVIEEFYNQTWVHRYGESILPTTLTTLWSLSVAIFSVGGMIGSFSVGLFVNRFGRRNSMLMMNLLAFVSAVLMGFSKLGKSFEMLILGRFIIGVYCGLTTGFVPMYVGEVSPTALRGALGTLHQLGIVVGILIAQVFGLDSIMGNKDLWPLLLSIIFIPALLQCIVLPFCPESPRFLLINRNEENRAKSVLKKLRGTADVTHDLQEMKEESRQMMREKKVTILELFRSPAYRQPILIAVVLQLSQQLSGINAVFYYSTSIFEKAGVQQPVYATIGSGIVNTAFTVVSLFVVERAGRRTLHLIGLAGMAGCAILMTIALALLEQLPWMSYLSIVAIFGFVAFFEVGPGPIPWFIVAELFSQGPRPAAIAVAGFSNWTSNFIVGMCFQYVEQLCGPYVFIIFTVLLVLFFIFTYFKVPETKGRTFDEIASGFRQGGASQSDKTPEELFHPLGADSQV

Consider `Cn1cncc1C(=O)Nc1cccc(-c2ccc(-c3nc4cc(F)ccc4[nH]3)cc2)c1`, for which the inhibition (usually the relative decrease from the control value, in per cent) is 0% in experiment [1], -0.68% in experiment [2] and 3.3% in experiment [3].
`CS(=O)(=O)N(CC(O)Cn1c2ccc(Cl)cc2c2cc(Cl)ccc21)c1ccccc1` (stereo unspecified): the inhibition in experiment [1] came to 0.79%; in experiment [2], 1.45%; in experiment [3] it was 2.64%.
Regarding `CCCC1N=C(N)N=C(N)N1c1ccc(CC)cc1` (stereo unspecified), the figures for the inhibition in experiment [1], in experiment [2] and in experiment [3] were 1.98%, 0.44% and 1.72%, respectively.
`Cc1cccc2nc(-c3ccc(-c4ccc(CNCC5CCCO5)cc4)s3)[nH]c12` (stereo unspecified): the inhibition was 1.99% in experiment [1], 2.71% in experiment [2] and 1.98% in experiment [3].
Take `Cc1n[nH]c2cc(Nc3ccnc(Nc4ccc(CN5CCOCC5)cc4)n3)ccc12`: the inhibition in experiment [1] is 12.7%; in experiment [2], 9.89%; in experiment [3], 14.2%.
For `c1cncc(CN2CCN(Cc3ccc(-c4ccc(-c5nc6ccccc6[nH]5)s4)cc3)CC2)c1`, in that order: 12.2%, 7.69% and 1.44%.
For `CCC(O)c1ccc(Br)cc1NC(=O)c1cccc(Cl)c1` (stereo unspecified), the inhibition was -1.21% in experiment [1], 1.01% in experiment [2] and -0.55% in experiment [3].
As for `CCC(CC(C)C(=O)O)=C(c1ccccc1)c1ccccc1` (stereo unspecified), the values for the inhibition in experiment [1], in experiment [2] and in experiment [3] were -0.78%, -0.86% and 0.2%, respectively.
In the case of `Cc1c(CNCCCNc2cc(=O)c3ccccc3[nH]2)sc(C(F)=C(F)F)c1Br`, the inhibition in experiment [1] was determined as 6.84%; in experiment [2], 5.03%; in experiment [3], 5.8%.
In the case of `N#Cc1ccc(N[C@@H](CC2CCCCC2)C(=O)NCc2cc(Cl)cc(Cl)c2)c2ccccc12`, the values for the inhibition in experiment [1], in experiment [2] and in experiment [3] were 2.42%, 5.09% and 4.82%, respectively.
For the compound `CC(C)(C)c1ccc(OCCCON2C(=N)N=C(N)NC2(C)C)c(C(C)(C)C)c1`, the inhibition in experiment [1] came to 1.15%; in experiment [2], 0.14%; in experiment [3] it was 1.14%.
Consider `NC(=O)c1cccc(C(=O)Nc2cccc(-c3csc(-c4nc5ccccc5[nH]4)c3)c2)c1`, for which the inhibition in experiment [1] came to 2.68%; in experiment [2] it was 2.2%; in experiment [3], 2.09%.
`CCn1c(-c2nonc2N)nc2c(-c3ccc(CO)o3)ncc(OCCCN)c21`: the inhibition in experiment [1] worked out at 6.54%; in experiment [2], 3.21%; in experiment [3], 5.17%.
For `Nc1ccc(-c2ccc(NC(=O)Nc3cc(C(F)(F)F)ccc3F)cc2)cn1`, the inhibition in experiment [1] amounted to 7.37%; in experiment [2] it was 4.54%; in experiment [3], 2.2%.
On to `CCCc1cc(Cc2cnc(N)nc2N)cc(CCC)c1OCCCCC(=O)OC`, for which the inhibition in experiment [1] came out at 3.01%; in experiment [2], 0.4%; in experiment [3], 0.33%.
Regarding `CCc1c(CCNCCCCCCNCCc2ccc(OC)cc2)ccc(OC)c1OC`, the inhibition in experiment [1] was 5.63%; in experiment [2], 5.5%; in experiment [3], 5.8%.
On to `O=[N+]([O-])c1cccc(-c2nc(-c3ccc(Br)cc3)[nH]c2-c2ccc(Br)cc2)c1`, for which the values for the inhibition in experiment [1], in experiment [2] and in experiment [3] were 2.77%, 4.88% and 1.57%, respectively.
For `COc1ccc(C2C(C(=O)OC3CCCCC3)=C(C)NC3=C2C(=O)CCC3)cc1Br` (stereo unspecified), in that order: 0.38%, -0.1% and 1.36%.
In the case of `CN(CCCCNC(=O)/C=C/c1ccccc1)C1CC2(CCN(C(=O)OC(C)(C)C)CC2)c2ccccc21` (stereo unspecified), the results for the inhibition in experiment [1], in experiment [2] and in experiment [3] were 3.4%, 3.28% and 1.67%, respectively.
On to `Cc1cccc2nc(-c3ccc(-c4ccc(CN5CCCC(N)C5)cc4)s3)[nH]c12` (stereo unspecified), for which the figures for the inhibition in experiment [1], in experiment [2] and in experiment [3] were 0.2%, 0.06% and 0.74%, respectively.
On to `CCOc1ccc2c(c1)OC(c1ccccc1)(C(F)(F)F)NC2=O` (stereo unspecified), for which the inhibition in experiment [1] was 0.56%; in experiment [2], -0.92%; in experiment [3], 1.65%.
For the compound `Cc1ccc(C(=O)NC2CCN(CCNC(=O)Nc3cc(C)nc4ccccc34)CC2)cc1`, the inhibition is -1.56% in experiment [1], 0.53% in experiment [2] and -1.45% in experiment [3].
For `CS(=O)(=O)CCNCc1nc(-c2ccc3c(Nc4ccc(F)c(O)c4)ccnc3c2)cs1`, the inhibition is 0.96% in experiment [1], 0.78% in experiment [2] and 0.48% in experiment [3].
With `Cn1c(NC(=O)C2CCC(CNC(=O)c3ccc(O)c(-c4ccc(Cl)c(Cl)c4)c3)CC2)nc2ccccc21` (stereo unspecified), the results for the inhibition in experiment [1], in experiment [2] and in experiment [3] were 0.88%, 0.39% and 0.36%, respectively.
Consider `O=c1c2ccc(Sc3ccccn3)cc2n(-c2ccccc2)c2cc(Sc3ccccn3)ccc12`, for which the inhibition in experiment [1] is 1.05%; in experiment [2], 0.77%; in experiment [3], 2.64%.
As to `O=C(NC1CC1)c1cnc(N2CCC(c3ccccc3)CC2)c(Cl)c1`, the inhibition turned out to be 2.86% in experiment [1], 6.43% in experiment [2] and 3.1% in experiment [3].
Turning to `COc1ccccc1NC(=O)Nc1cccc(-c2cccc(-c3nc4cc(C(F)(F)F)ccc4[nH]3)c2)c1`, the inhibition in experiment [1] was -1.22%; in experiment [2], -0.1%; in experiment [3], 0.05%.
